Laboratory results: PubChem BioAssay AID463173 (ICCB-Longwood Screening Facility, Harvard Medical School, 2010)
Screen size: about 52,000 compounds; about 4,300 (8.3%) were called active. The list comes from a sample in which actives are over-represented; it also holds similar structures and randomly drawn compounds. A number with no mark means an inactive call. No stated cut-off is given here; in the data, active means survival mostly below about 52% (no sharp cut-off); inactive means mostly above about 56%.

Each molecule was assayed on DeltatarO mutant (assay: growth inhibition of S. aureus wild type versus tarO mutant, primary screen, teichoic acid synthesis inhibitors, RN4220, OD600 (AID 463173)). Conditions: OD600, 18 h, stronger effect = lower value, screened at 18.75 µg/mL (by protocol).
`CCC1Oc2ccccc2N(CC(=O)NCCc2ccc(OC)c(OC)c2)C1=O` (centres undefined) gave a survival of 115%.
`COc1ccc(/C=C/c2nc(C#N)c(N3CCCCC3)o2)cc1OC` was tested, and the survival was 76%.
`Cc1ccc(CN2CCCn3nc(C(=O)NC(C)C)cc3C2=O)cc1` was tested, and the survival was 0% (active).
Work on `COc1ccc(OC)c(NC(=O)CCc2nc(-c3ccc(C)cc3)no2)c1` yielded a survival of 70%.
`O=C(NCCCN1CCCC1)c1ccccc1Cl` showed a survival of 86%.
In the case of `CC(=O)N1c2ccc(S(=O)(=O)N3CCN(c4cc(Cl)ccc4C)CC3)cc2CC1C` (centres undefined), the survival was 87%.
In the case of `O=C(NCCc1csc2nc(-c3ccc(F)cc3)nn12)c1cccc(C(F)(F)F)c1`, the survival was 78%.
`CCc1ccccc1NC(=O)N1CCN(C(=O)c2nsc3ccccc23)CC1` was tested, and the survival was 17% (active).
Molecule `Cc1[nH]c2ccc(F)cc2c1CCNC(=O)c1cc2cc(Cl)ccc2oc1=O` has a survival of 52%.
In the case of `Cc1c(C(=O)N(Cc2ccc(N(C)C)cc2)CC2CCCO2)oc2ccccc12` (centres undefined), the survival was 61%.
`CC(C)c1ccc(OCC(=O)Nc2cc(-c3ccccc3)no2)cc1` gave a survival of 110%.
`CC(C)c1ccc(NC(=O)Cn2c(=O)n(CCc3ccccc3)c(=O)c3ccccc32)cc1` gave a survival of 82%.
`COc1ccc(NC(=O)c2cc(C3CC3)nc3c2c(C)nn3-c2ccc(C)cc2)cc1OC` gave a survival of 144%.
`CCC1CN(C(=O)NCc2ccccc2)c2cc(C)ccc2O1` (centres undefined) gave a survival of 51%.
In the case of `CCN(CC)c1nc2c(S(=O)(=O)c3cccc(Cl)c3)nnn2c2ccsc12`, the survival was 62%.
With `O=C1c2cccc3cccc(c23)N1c1ccccc1` the survival was 77%.
For `COCCCNC(=O)CSc1nc2c(sc3ccccc32)c(=O)n1CCc1ccc(OC)c(OC)c1`, the survival was -4% (active).
Work on `Cc1coc2cc3oc(=O)c(CC(=O)NCCc4ccccc4)c(C)c3cc12` yielded a survival of 84%.
`COc1ccc(N2CCN(CC(O)COc3c(OC)cccc3OC)CC2)cc1` (centres undefined) showed a survival of 71%.
Molecule `CN(CC(=O)Nc1ccc(F)cc1F)S(=O)(=O)c1ccc(C(=O)N2CCOCC2)s1` has a survival of 88%.
`CCn1ccc2cc(S(=O)(=O)N3CCCN(C(=O)Nc4ccc(C)cc4)CC3)ccc21` gave a survival of 73%.
`CCN(CC)CCCNC(=O)c1c(C)oc2ncn(CC(C)C)c(=O)c12` showed a survival of 70%.
For `Cc1ccc(NC(=O)C2CCN(c3ncccn3)CC2)cc1F`, the survival was 53% (active).
For `COc1ccc(-c2nc(CSCC(=O)NCCc3ccccc3)c(C)o2)cc1`, the survival was 86%.
With `COC(=O)c1ccc(NC(=O)c2cc3cc4ccc(OC)c(Cl)c4nc3s2)cc1` the survival was 98%.
`CCCN1C(=O)C(Cc2nc3ccccc3c(=O)n2CC)c2ccccc21` (centres undefined) gave a survival of 84%.
`Cc1ccc(OCC(=O)OCc2cc(=O)n3nc(-c4cccs4)sc3n2)cc1C` was tested, and the survival was 102%.
For `Cc1ccc(CN(Cc2ccco2)C(=O)COc2cccc(C)c2C)o1`, the survival was 66%.
`COc1ccccc1Cn1ccn(Cc2ccc(C)cc2)c(=O)c1=O` gave a survival of 112%.
`CCCCNc1nc2ccccc2c2nc(-c3ccccc3)nn12` was tested, and the survival was -1% (active).
`O=C(O)C1CCN(C(=O)c2cccs2)CC1` showed a survival of 88%.
For `CC(C)(C)c1ccc(C(=O)N2CCC(c3nc4ccccc4o3)CC2)cc1`, the survival was 86%.
For `CN(C)c1ccc(CNC(=O)c2cccc(NC(=O)N3CCSc4ncccc43)c2)cc1`, the survival was 94%.
`CCOC(=O)N1CCc2c(sc3c2c(=O)n(-c2ccc(CC)cc2)c(=O)n3CC(=O)c2ccc(F)cc2)C1` was tested, and the survival was 80%.
Work on `O=C(NCc1ccccc1)C(=O)NCC(c1ccco1)S(=O)(=O)c1ccccc1` (centres undefined) yielded a survival of 76%.
`COc1cccc(NC(=O)CCc2nc(-c3cc(OC)c(OC)c(OC)c3)no2)c1` gave a survival of 73%.
In the case of `Cc1ccc(-c2nc(S(=O)(=O)c3ccc(C)cc3)c(N3CCCCCC3)o2)cc1`, the survival was 70%.
`CCN(c1ccc(OC)cc1)S(=O)(=O)c1ccc2[nH]c3c(c2c1)CCCCC3` was tested, and the survival was 80%.
`COc1ccc(CNC(=O)c2nc(SCc3ccccc3F)ncc2Cl)cc1` showed a survival of 81%.
`O=C(Nc1c2c(nn1-c1ccc(Cl)cc1)CS(=O)(=O)C2)c1cccc(Cl)c1` was tested, and the survival was 71%.
With `COC(=O)c1ccccc1NC(=O)CSc1nc(-c2ccccc2)cc(C(F)(F)F)n1` the survival was 25% (active).
Work on `CC1CN(c2ccc(Cl)cc2)c2nc3c(c(=O)n(CC(=O)O)c(=O)n3C)n2C1` (centres undefined) yielded a survival of 84%.
Molecule `CCC(C)Nc1ncnc2c1cnn2-c1ccc(F)cc1` (centres undefined) has a survival of 72%.
With `COc1ccc(NC(=O)c2c(NC(=O)c3ccncc3)sc3c2CCC(C(C)(C)C)C3)cc1` (centres undefined) the survival was 41% (active).
Work on `CCOc1ccc2nc(N3CCCC(C(=O)NCCc4ccc(C)cc4)C3)sc2c1` (centres undefined) yielded a survival of 64%.
For `Nc1cnc2cccc3c2c1-c1ccccc1C3=O`, the survival was 86%.
With `COc1ccc(OCCn2c(C)nc3cc(C)c(C)cc32)cc1` the survival was 57%.
In the case of `Cc1cc(OCCCn2c(CCNC(=O)C3CCCCC3)nc3ccccc32)ccc1Cl`, the survival was 4% (active).
With `O=C1c2[nH]nc(-c3ccccc3O)c2C(c2cccc(Cl)c2)N1Cc1cccnc1` (centres undefined) the survival was 65%.
`CSc1ccc(CNC(=O)CCn2ccc3cc(S(=O)(=O)N4CCCC4)ccc32)cc1` showed a survival of 100%.
For `O=S(=O)(c1ccc2nc(N3CCN(c4cccc(Cl)c4)CC3)ccc2c1)N1CCCCC1`, the survival was 81%.
`Cc1ccc(NC(=O)Cn2nc(Cc3ccncc3)c3ccccc3c2=O)c(Cl)c1` was tested, and the survival was 66%.
`c1ccc(N2CCN(c3ncnc4c3nc3n4CCCCC3)CC2)cc1` showed a survival of 89%.
Molecule `COc1ccc(C(=O)NCCn2cc(SC(C)c3ccccc3)c3ccccc32)cc1OC` (centres undefined) has a survival of 61%.
